From the supplement of paper PMC10849652
The full data set covers some 7,900 targets. This sample favours those with a hit. About 0.6% of all pairs of compound and target were hits.

Key:
Assay in all cases: log2 fold change, soluble protein after heating vs DMSO (PISA); higher = thermal stabilisation; K562 cells, 10 uM, 30 min; active = over 0.2 and 3.5 SD of the protein, either way, in both replicates (recomputed)
erlotinib = compound: C#Cc1cccc(Nc2ncnc3cc(OCCOC)c(OCCOC)cc23)c1 [erlotinib]
How it was run: (§1)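 Aliquots of K562 cells (2×10^6 cells/mL) treated with 10 μM compound for 30 min were heated for 3 min over 48°C-58°C. After pooling and extraction in PBS with 0.5% NP-40 at 4°C, soluble protein from a 21,000xg, 90 min spin was quantified by TMTpro 16plex LC-MS/MS with channel sums equalised. Thermal stability is expressed against control samples, from duplicates, as a log2 fold change.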

[1] = compound: C/C(=N\NC(=O)C1=CC(=CC=C1)S(=O)(=O)N2CCOCC2)/C3=C(C=CC(=C3)Cl)O
How it was run: as §1

[2] = compound: C1=CC(=C(C=C1Cl)C2=NC3=NC=CN=C3C(=N2)NC4=CC=NC=C4)F
How it was run: as §1

[3] = compound: C1=CC(=CC=C1C2=NC3=C(N2)C=C(C=C3)C(=O)N)OC4=CC=C(C=C4)Cl
How it was run: as §1

[4] = compound: C1=CC2=C(C=CC(=C2)/C=C\3/C(=O)NC(=NCC4=CC=CS4)S3)N=C1
How it was run: as §1

[5] = compound: C1=CC2=NC=CN=C2C=C1/C=C/3\C(=O)NC(=O)S3
How it was run: as §1

[6] = compound: C1=CC=C(C=C1)C2=NC(=C(N2)C3=CC=NC=C3)C4=CC(=C(C=C4)Cl)O
How it was run: as §1

[7] = compound: C1=CC=C2C(=C1)C3=NNC4=CC=CC(=C43)C2=O
How it was run: as §1

[8] = compound: C1CCN(C1)C(=O)NC2=CC=CC(=C2)NC3=NC=C(C(=N3)NCCC4=CN=CN4)Br
How it was run: as §1

[9] = compound: C1CN(CCC1(CC2=CC=C(C=C2)Cl)N)C3=NC=NC4=C3C=CN4
How it was run: as §1

IRAK-1-4 Inhibitor I = compound: C1COCCN1CCN2C3=CC=CC=C3N=C2NC(=O)C4=CC(=CC=C4)[N+](=O)[O-] [IRAK-1-4 Inhibitor I]
How it was run: as §1

ibrutinib = compound: C=CC(=O)N1CCC[C@@H](n2nc(-c3ccc(Oc4ccccc4)cc3)c3c(N)ncnc32)C1 [ibrutinib]
How it was run: as §1

[10] = compound: CC(=O)c1cnc2ccc(-c3cc(Cl)c(O)c(Cl)c3)nc2c1N[C@H]1CC[C@H](CN(C)C)CC1
How it was run: as §1

ralimetinib = compound: CC(C)(C)Cn1c(N)nc2ccc(-c3[nH]c(C(C)(C)C)nc3-c3ccc(F)cc3)nc21 [ralimetinib]
How it was run: as §1

[11] = compound: CC(C)(O)CC(=O)NCCn1ccc2ncnc(Nc3ccc(Oc4cccc(C(F)(F)F)c4)c(Cl)c3)c21
How it was run: as §1

[12] = compound: CC(C)C1=C2N=C(C=C(N2N=C1)NCC3=CC=CC=C3)NCCCCCCN
How it was run: as §1

[13] = compound: CC(C)C[C@@H](C=O)NC(=O)[C@H](CC(C)C)NC(=O)[C@H](CC(C)C)NC(=O)OCc1ccccc1
How it was run: as §1

pinometostat = compound: CC(C)N(C[C@H]1O[C@@H](n2cnc3c(N)ncnc32)[C@H](O)[C@@H]1O)[C@H]1C[C@@H](CCc2nc3cc(C(C)(C)C)ccc3[nH]2)C1 [pinometostat]
How it was run: as §1

[14] = compound: CC1=C(C(CC(=O)N1)C2=CC=C(C=C2)C(F)(F)F)C(=O)NC3=C(C=C4C(=C3)C=NN4)F
How it was run: as §1

[15] = compound: CC1=C(C2=C(C=C1)C(=O)C3=CC=CC=C3N2CCCN)C
How it was run: as §1

Measured: log2 fold change

RETREG3 (UniProt Q86VR2)
Sequence of UniProt Q86VR2 (Q86VR2 whole entry, looked up): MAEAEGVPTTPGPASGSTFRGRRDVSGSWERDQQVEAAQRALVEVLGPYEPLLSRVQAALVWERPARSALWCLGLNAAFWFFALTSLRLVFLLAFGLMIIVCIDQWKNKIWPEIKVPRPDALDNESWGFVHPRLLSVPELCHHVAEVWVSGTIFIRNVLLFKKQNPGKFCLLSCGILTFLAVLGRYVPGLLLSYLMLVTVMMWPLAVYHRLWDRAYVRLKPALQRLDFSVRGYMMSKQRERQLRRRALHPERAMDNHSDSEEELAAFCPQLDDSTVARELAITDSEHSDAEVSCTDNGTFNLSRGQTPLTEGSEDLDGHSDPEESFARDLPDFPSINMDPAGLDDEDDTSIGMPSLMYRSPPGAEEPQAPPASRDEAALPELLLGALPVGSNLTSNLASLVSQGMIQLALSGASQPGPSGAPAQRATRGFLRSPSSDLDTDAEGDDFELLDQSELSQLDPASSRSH
inactive: erlotinib 0.004 | [1] 0.072 | [2] 0.037 | [3] 0.031 | [4] -0.053 | [5] 0.07 | [6] 0.062 | [7] -0.087 | [8] -0.029 | [9] 0.032 | IRAK-1-4 Inhibitor I 0.117 | ibrutinib -0.002 | [10] -0.01 | ralimetinib -0.036 | [11] -0.04 | [12] -0.167 | [13] 0.007 | pinometostat 0.035 | [14] -0.024 | [15] -0.016

RPRD1B (UniProt Q9NQG5)
Sequence of UniProt Q9NQG5 (Q9NQG5 whole entry, looked up): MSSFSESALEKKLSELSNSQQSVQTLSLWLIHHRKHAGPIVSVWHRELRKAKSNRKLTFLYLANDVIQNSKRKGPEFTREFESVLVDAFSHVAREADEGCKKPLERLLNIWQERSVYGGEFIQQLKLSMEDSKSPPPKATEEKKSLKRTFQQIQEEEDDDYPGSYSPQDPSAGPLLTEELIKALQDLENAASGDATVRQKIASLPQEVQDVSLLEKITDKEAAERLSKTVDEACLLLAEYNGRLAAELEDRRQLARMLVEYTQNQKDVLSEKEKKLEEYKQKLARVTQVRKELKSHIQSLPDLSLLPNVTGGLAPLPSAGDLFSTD
inactive: erlotinib -0.065 | [1] 0.086 | [2] 0.036 | [3] 0.028 | [4] 0.063 | [5] 0.052 | [6] 0.042 | [7] -0.005 | [8] 0.009 | [9] -0.046 | IRAK-1-4 Inhibitor I 0 | ibrutinib -0.021 | [10] -0.017 | ralimetinib 0 | [11] -0.06 | [12] -0.018 | [13] -0.028 | pinometostat -0.038 | [14] 0.022 | [15] 0.104

SEPTIN5 (UniProt G3XAH0)
inactive: erlotinib 0.009 | [1] -0.251 | [2] 0.146 | [3] 0.076 | [4] -0.022 | [5] -0.035 | [6] 0.014 | [7] -0.24 | [8] 0.009 | [9] 0.049 | ibrutinib 0.018 | [10] 0.123 | ralimetinib -0.056 | [11] -0.133 | [12] 0.092 | [13] -0.009 | [14] -0.003 | [15] 0.027

RABGAP1L isoform 3 (UniProt Q5R372)
inactive: erlotinib 0.087 | [1] 0.052 | [2] 0.161 | [3] -0.021 | [4] 0.029 | [5] 0.033 | [6] -0.001 | [7] 0.035 | [8] 0.004 | [9] 0.007 | IRAK-1-4 Inhibitor I 0.057 | ibrutinib 0.02 | [10] 0.011 | ralimetinib -0.012 | [11] -0.206 | [12] -0.068 | [13] -0.034 | pinometostat -0.006 | [14] -0.137 | [15] 0.055

SCAMP2 (UniProt O15127)
Sequence of UniProt O15127 (O15127 whole entry, looked up): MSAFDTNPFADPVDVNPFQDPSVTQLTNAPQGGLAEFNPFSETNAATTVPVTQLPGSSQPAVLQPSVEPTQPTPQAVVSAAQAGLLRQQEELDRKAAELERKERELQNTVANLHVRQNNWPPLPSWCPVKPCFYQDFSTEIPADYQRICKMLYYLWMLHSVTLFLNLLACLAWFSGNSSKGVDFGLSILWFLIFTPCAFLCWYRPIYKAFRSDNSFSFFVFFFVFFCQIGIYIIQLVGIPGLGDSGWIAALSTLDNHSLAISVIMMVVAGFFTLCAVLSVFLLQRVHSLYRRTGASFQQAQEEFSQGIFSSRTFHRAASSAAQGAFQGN
inactive: erlotinib 0.014 | [1] 0.141 | [2] 0.081 | [3] 0.011 | [4] -0.154 | [5] 0.063 | [6] 0.055 | [7] 0.057 | [8] -0.116 | [9] 0.087 | ibrutinib 0.09 | [10] 0.08 | ralimetinib -0.019 | [11] 0.013 | [12] 0.003 | [13] 0.036 | [14] -0.093 | [15] -0.066

RNASEH2A (UniProt O75792)
Sequence of UniProt O75792 (O75792 whole entry, looked up): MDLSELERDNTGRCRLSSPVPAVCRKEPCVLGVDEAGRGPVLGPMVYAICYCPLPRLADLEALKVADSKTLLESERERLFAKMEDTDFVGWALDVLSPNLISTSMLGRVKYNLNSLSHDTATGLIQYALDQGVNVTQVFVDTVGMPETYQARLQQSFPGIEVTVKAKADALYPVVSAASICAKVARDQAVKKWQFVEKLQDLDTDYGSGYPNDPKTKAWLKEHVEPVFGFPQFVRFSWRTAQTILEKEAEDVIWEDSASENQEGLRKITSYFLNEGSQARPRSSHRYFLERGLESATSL
inactive: erlotinib 0.041 | [1] 0.085 | [2] -0.062 | [3] 0.019 | [4] 0.119 | [5] -0.038 | [6] -0.026 | [7] 0.065 | [8] -0.016 | [9] -0.115 | IRAK-1-4 Inhibitor I 0 | ibrutinib 0.008 | [10] -0.07 | ralimetinib -0.08 | [11] -0.029 | [12] -0.122 | [13] 0.074 | pinometostat -0.003 | [14] 0.001 | [15] 0.042

RRAGC (UniProt Q9HB90)
Sequence of UniProt Q9HB90 (Q9HB90 whole entry, looked up): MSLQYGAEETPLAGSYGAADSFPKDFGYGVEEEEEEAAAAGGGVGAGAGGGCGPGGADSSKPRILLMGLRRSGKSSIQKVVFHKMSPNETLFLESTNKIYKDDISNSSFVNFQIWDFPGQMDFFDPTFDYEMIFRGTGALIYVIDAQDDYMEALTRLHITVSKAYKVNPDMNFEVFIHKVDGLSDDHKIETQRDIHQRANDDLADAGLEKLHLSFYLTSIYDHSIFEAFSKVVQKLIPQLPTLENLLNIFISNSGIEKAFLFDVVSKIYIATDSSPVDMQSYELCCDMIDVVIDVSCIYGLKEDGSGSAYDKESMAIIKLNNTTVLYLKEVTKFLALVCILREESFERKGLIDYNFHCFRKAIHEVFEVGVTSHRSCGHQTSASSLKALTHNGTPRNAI
inactive: erlotinib 0.014 | [1] 0.03 | [2] 0.047 | [3] -0.007 | [4] 0.019 | [5] 0.013 | [6] -0.051 | [7] -0.02 | [8] 0.014 | [9] 0.052 | IRAK-1-4 Inhibitor I 0.033 | ibrutinib -0.009 | [10] -0.057 | ralimetinib -0.056 | [11] 0.004 | [12] -0.18 | [13] 0.068 | pinometostat -0.008 | [14] 0.024 | [15] 0.034

SF3B5 (UniProt Q9BWJ5)
Sequence of UniProt Q9BWJ5 (Q9BWJ5 whole entry, looked up): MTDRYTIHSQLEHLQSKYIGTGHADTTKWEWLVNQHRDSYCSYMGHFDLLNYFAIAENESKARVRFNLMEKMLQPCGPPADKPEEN
inactive: erlotinib -0.088 | [1] -0.04 | [2] 0.319 | [3] 0.051 | [4] 0.023 | [5] 0.199 | [7] 0.107 | [8] -0.104 | [9] -0.002 | IRAK-1-4 Inhibitor I 0.055 | ibrutinib 0.127 | [10] -0.067 | [11] -0.224 | [12] 0.118 | pinometostat 0.045 | [14] 0.011 | [15] 0.156

SHROOM2 (UniProt Q13796)
active: [1] -1.03
inactive: erlotinib 0.266 | [2] 0.095 | [3] -0.361 | [4] 0.069 | [5] -0.021 | [7] 0.013 | [8] -0.027 | [9] 0.303 | IRAK-1-4 Inhibitor I 0.236 | ibrutinib 0.065 | [10] 0.137 | [11] 0.009 | [12] 0.155 | pinometostat -0.182 | [14] -0.015 | [15] 0.072

RPS6KA1 isoform 2 (UniProt Q15418)
Sequence of UniProt Q15418 (Q15418 whole entry, looked up): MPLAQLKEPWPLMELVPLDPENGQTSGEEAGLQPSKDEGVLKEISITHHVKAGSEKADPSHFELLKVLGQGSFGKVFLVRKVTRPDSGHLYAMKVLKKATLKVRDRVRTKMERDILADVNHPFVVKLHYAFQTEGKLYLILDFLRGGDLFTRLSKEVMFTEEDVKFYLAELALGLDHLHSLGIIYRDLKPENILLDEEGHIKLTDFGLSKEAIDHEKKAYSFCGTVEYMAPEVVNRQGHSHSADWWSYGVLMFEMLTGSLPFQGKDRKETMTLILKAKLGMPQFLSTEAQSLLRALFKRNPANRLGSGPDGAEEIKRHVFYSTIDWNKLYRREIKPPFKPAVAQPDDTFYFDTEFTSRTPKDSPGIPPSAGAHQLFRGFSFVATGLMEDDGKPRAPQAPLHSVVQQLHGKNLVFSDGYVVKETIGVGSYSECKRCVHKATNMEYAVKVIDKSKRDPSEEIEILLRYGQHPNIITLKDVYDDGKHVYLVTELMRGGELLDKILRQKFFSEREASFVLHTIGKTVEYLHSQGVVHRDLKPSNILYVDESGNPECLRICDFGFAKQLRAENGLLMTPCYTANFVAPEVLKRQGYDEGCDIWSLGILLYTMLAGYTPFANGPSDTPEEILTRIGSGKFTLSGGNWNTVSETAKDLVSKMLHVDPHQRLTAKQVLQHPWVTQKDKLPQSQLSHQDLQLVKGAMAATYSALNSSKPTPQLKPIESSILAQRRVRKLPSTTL
active: [7] -0.377 | ralimetinib -0.429
inactive: erlotinib -0.032 | [1] 0.104 | [2] -0.082 | [3] 0.107 | [4] 0.034 | [5] 0.039 | [6] -0.135 | [8] -0.093 | [9] 0.023 | IRAK-1-4 Inhibitor I -0.013 | ibrutinib -0.062 | [10] -0.167 | [11] -0.092 | [12] -0.164 | [13] 0.059 | pinometostat -0.006 | [14] 0.017 | [15] 0.018

SLC1A3 (UniProt P43003)
Sequence of UniProt P43003 (P43003 whole entry, looked up): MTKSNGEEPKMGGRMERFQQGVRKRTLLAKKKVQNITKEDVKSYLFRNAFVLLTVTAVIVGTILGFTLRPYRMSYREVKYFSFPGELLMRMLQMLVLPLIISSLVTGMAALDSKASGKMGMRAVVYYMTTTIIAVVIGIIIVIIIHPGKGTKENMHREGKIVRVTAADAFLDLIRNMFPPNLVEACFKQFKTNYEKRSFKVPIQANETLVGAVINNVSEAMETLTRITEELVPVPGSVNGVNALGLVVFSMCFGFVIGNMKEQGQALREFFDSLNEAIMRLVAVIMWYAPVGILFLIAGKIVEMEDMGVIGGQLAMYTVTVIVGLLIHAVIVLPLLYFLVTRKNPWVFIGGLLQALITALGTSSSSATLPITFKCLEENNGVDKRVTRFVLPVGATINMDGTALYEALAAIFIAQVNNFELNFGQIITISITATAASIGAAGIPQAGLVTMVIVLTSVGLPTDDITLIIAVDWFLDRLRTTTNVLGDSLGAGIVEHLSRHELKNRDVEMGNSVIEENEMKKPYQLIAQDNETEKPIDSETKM
inactive: erlotinib 0.025 | [1] 0.017 | [2] 0.194 | [3] 0.053 | [4] -0.169 | [5] 0.001 | [6] 0.007 | [7] 0.012 | [8] 0.05 | [9] 0.163 | ibrutinib 0.168 | [10] 0.056 | ralimetinib 0.058 | [11] 0.007 | [12] 0.238 | [13] -0.064 | [14] 0.018 | [15] 0.029

RPS20 isoform 2 (UniProt P60866)
inactive: erlotinib -0.129 | [1] -0.082 | [2] -0.171 | [3] 0.023 | [4] -0.004 | [5] -0.068 | [6] -0.04 | [7] -0.025 | [8] 0.05 | [9] -0.159 | IRAK-1-4 Inhibitor I -0.103 | ibrutinib 0.012 | [10] 0.02 | ralimetinib 0.041 | [11] 0.046 | [12] -0.03 | [13] 0.012 | pinometostat 0.123 | [14] 0.195
active: [15] -0.368

ROMO1 (UniProt P60602)
Sequence of UniProt P60602 (P60602 whole entry, looked up): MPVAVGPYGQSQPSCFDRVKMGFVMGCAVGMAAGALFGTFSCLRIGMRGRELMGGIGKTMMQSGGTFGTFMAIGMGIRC
inactive: erlotinib 0.016 | [1] -0.092 | [2] 0.045 | [3] -0.01 | [4] -0.009 | [5] 0.018 | [6] 0.008 | [7] 0.003 | [8] 0.039 | [9] 0.001 | ibrutinib 0.069 | [10] -0.044 | ralimetinib -0.024 | [11] 0.052 | [12] -0.051 | [13] -0.083 | [14] 0.039 | [15] -0.077

RPL38 (UniProt P63173)
inactive: erlotinib 0.024 | [1] -0.05 | [2] -0.148 | [3] 0.026 | [4] -0.102 | [5] -0.025 | [6] -0.027 | [7] 0.026 | [8] 0.033 | [9] -0.106 | IRAK-1-4 Inhibitor I 0.014 | ibrutinib 0.01 | [10] 0 | ralimetinib 0.043 | [11] 0.113 | [12] 0 | [13] 0.124 | pinometostat 0.07 | [14] 0.013 | [15] -0.026

SCO2 (UniProt O43819)
Sequence of UniProt O43819 (O43819 whole entry, looked up): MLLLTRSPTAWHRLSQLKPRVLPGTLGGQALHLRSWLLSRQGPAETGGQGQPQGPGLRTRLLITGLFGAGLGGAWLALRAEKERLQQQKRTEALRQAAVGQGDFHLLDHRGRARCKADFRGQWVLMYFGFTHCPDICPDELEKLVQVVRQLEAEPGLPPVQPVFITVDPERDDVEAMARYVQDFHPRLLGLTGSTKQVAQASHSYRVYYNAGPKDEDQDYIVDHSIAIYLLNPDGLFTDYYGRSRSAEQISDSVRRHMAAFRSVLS
inactive: erlotinib 0.092 | [1] 0.012 | [2] 0.055 | [3] 0.048 | [4] 0.243 | [5] -0.054 | [6] 0.017 | [7] 0.163 | [8] -0.042 | [9] 0.101 | IRAK-1-4 Inhibitor I 0.02 | ibrutinib 0.014 | [10] -0.06 | ralimetinib 0.142 | [11] -0.154 | [12] -0.071 | [13] 0.024 | pinometostat 0.054 | [15] 0.07

RNF185 (UniProt Q96GF1)
Sequence of UniProt Q96GF1 (Q96GF1 whole entry, looked up): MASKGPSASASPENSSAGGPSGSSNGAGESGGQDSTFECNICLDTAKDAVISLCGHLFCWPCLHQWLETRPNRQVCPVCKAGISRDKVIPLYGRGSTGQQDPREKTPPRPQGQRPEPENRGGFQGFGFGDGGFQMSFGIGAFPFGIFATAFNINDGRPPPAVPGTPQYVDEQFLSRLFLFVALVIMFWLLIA
inactive: erlotinib -0.054 | [1] -0.006 | [3] 0.009 | [4] 0.136 | [5] 0.026 | [6] 0.133 | [7] -0.007 | [8] 0.457 | [9] -0.031 | ibrutinib 0.045 | [10] 0.087 | ralimetinib -0.04 | [12] -0.011 | [13] -0.003 | [14] 0.006 | [15] 0.276
